Sampled rows, rich in hits. Any-hit rate of the full collection: about 32%.
CYP2C19 inh = blocks human cytochrome P450 2C19; inhibition, % at 5 µM; AID 778; 21% of 96,000 active; CYP2C19 Supersomes, luciferin-H EGE luminescence, 30 min;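 active means CYP2C19 inhibition above a set limit at 5 µM in the primary screen, cut at about 50% in these data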
Target sequence (P33261 whole entry, looked up): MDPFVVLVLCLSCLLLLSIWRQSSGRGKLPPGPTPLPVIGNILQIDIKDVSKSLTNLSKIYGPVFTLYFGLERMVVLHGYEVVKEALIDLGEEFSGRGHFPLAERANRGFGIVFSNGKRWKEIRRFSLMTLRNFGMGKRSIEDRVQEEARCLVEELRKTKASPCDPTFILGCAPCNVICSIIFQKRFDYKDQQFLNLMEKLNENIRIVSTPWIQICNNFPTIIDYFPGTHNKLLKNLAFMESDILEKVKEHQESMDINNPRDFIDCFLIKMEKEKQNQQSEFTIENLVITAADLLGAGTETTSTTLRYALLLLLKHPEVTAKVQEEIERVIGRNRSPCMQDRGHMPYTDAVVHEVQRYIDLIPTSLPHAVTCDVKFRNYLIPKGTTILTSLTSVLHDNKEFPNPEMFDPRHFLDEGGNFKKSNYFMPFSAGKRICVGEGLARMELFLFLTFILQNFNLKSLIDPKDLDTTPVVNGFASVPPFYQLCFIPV
CYP2C19 activ = increases human CYP2C19 enzyme activity; 96,000 tested, under 10 active; P33261; recombinant CYP2C19, luciferin-H EGE luminescence; hits give high values; 0 = fully inhibited enzyme, 1 = untreated enzyme; activation factor at 5 µM; AID 1025;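 active means activation factor of at least 2 at 5 µM in the primary screen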
PostGolgi yeast = growth inhibition of a yeast mutant, post-Golgi transport screen; post-Golgi transport phenotypic cell assay; inhibition, % at 10 µM; 0.9% of 98,000 active;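 further: yeast cells grown in 1536-well plates; yeast grown about 18 h at 30C before absorbance read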
CYP2C9 inh = blocks human cytochrome P450 2C9; P11712; CYP2C9 Supersomes, luciferin-H conversion, luminescence; inhibition, % at 5 µM; 20% of 96,000 active;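 active means blocking of liver enzyme CYP2C9 beyond about 50% at 5 µM, limit read from the data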
CYP2C9 activ = CYP2C9 (human) activation; P11712; recombinant CYP2C9, luciferin-H conversion, luminescence; hits give high values; factor 1 = untreated enzyme, 0 = blocked; activation factor at 5 µM; 1.4% of 96,000 active; AID 1024;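 active means activation factor of 2 or more for CYP2C9 at a 5 µM dose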
PostGolgi ctrl = inhibits growth of the yeast control strain | inhibition, % at 10 µM | efflux-deficient yeast background strain, growth absorbance A615, 16 h | 5% of 98,000 active | AID 738
A number is an active result; n = inactive; x = not tested or not shown. Unless noted, no stated cut-off is given here; in the data, active means inhibition above about 30%; inactive means the rest.

SMILES	CYP2C19 inh	CYP2C19 activ	PostGolgi yeast	CYP2C9 inh	CYP2C9 activ	PostGolgi ctrl
Cc1cc(C)c(NC(=O)CSc2nnc(-c3ccncc3)n2Cc2ccco2)c(C)c1	n	n	n	n	n	n
O=c1c(-c2ccc(F)cc2)coc2cc(O)ccc12	n	n	n	n	n	n
O=c1c(F)cn(C2CCCO2)c(=O)n1Cc1c(F)cccc1Cl (configuration not stated)	92	n	n	n	n	n
CCn1cc(C(=O)N2CCOCC2)c(=O)c2cc(S(=O)(=O)N(C)C3CCCCC3)ccc21	n	n	n	n	n	n
Cc1cn2c(-c3cccnc3)nnc2s1	n	n	n	n	n	n
O=C(c1cnc2n(c1=O)CCS2)N(C1CCCCC1)C1CCCCC1	n	n	n	n	n	n
Cn1c(N)c(C(=O)NCc2ccccc2)sc1=S	53	n	n	n	n	n
Cc1ccc(C(=O)OCC(=O)Nc2sccc2C(N)=O)cc1NC(=O)c1ccco1	n	n	n	94.0	n	n
Cc1nc(N2CCCC2)c2nnn(Cc3ccccc3Cl)c2n1	91	n	n	n	n	n
O=C(N/N=C1\CCCc2ccccc21)c1ccc([N+](=O)[O-])cc1Cl	n	n	n	n	n	n
CCc1c(C)sc(NC(=O)Cn2nc(C(F)(F)F)c3c2CCCC3)c1C#N	n	n	n	n	n	n
CCC(CC)NC(=O)COC(=O)c1cccc(C)c1O	n	n	n	n	n	n
Cn1nnnc1SCCNCc1ccncc1	n	n	n	n	n	n
CCc1ccc(NC(=O)Nc2ccc3c(c2)N(C)C(=O)CS3)cc1	n	n	n	n	n	n
C=CCSC1=C(C#N)C(c2ccccc2C)CC(=O)N1 (configuration not stated)	n	n	n	n	n	n
O=C(c1ccccc1Nc1ccc(SC(F)F)cc1)N1CCCCC1	88	n	n	53	n	n
CCOC(=O)C1CCCN(Cc2nc(N)nc(Nc3ccc(OC)cc3)n2)C1 (configuration not stated)	n	n	n	n	n	n
C=CCNC(=O)c1ccccc1NC(=O)c1ccccc1	n	n	n	n	n	n
COc1ccccc1C(CC(=O)Nc1nccs1)c1ccco1 (configuration not stated)	64	n	n	55	n	n
COc1ccc(C2CC(=O)c3cnc(N4CCN(Cc5ccccc5)CC4)nc3C2)cc1 (configuration not stated)	80	n	n	94	n	n
O=C(Nc1nccs1)c1ccc(S(=O)(=O)NCc2cccs2)cc1	n	n	n	70	n	n
CCOCCc1nnc(NC(=O)c2ccc(OC)c(OC)c2)s1	n	n	n	n	n	n
Cc1ccc(/C(N)=N/OC(=O)c2cccc(F)c2)cc1	n	n	n	n	n	43.5
CSc1ccc(Cl)c(C(=O)OCC(=O)NCC(C)C)c1	66	n	n	n	n	n
CCOC(=O)c1c(-c2ccncc2)csc1N	n	n	n	66	n	n
SMILES	CYP2C19 inh	CYP2C19 activ	PostGolgi yeast	CYP2C9 inh	CYP2C9 activ	PostGolgi ctrl
COC(=O)c1cc(NC(=O)Nc2ccccc2OC)cc(C(=O)OC)c1	n	n	n	n	n	n
CC1CCN(C(=O)CSc2nc(N)cc(N)n2)CC1	n	n	n	n	n	n
C/C(=N\NC(=O)c1ccccc1C)c1cccc([N+](=O)[O-])c1	n	n	n	n	n	n
O=C(CS(=O)(=O)Cc1ccccc1)Nc1ncccn1	n	n	n	n	n	n
CCC(=NCc1ccco1)c1c(C(F)(F)F)[nH]n(-c2nc3ccccc3s2)c1=O	64	n	n	70	n	n
Cc1ccc2nc(-c3ccc(NS(C)(=O)=O)cc3)cc(-c3ccccc3)c2c1	n	n	n	53	n	58
O=C(CCCC(=O)N1CCCc2ccccc21)N1CCCc2ccccc21	94.7	n	n	n	n	n
Cc1cccc(-c2nnc(SCc3ccc(C#N)cc3)n2Cc2ccco2)c1	n	n	n	n	n	n
O=C(CSc1nnc(Cc2ccccc2)o1)NC1CC2CCC1C2 (configuration not stated)	52	n	n	n	n	n
O=C(NCc1ccco1)c1cnc2n(c1=O)CCS2	n	n	x	n	n	x
Cc1cc(NC(=O)CSc2nc(-c3ccc(F)cc3)cs2)no1	n	n	n	n	n	n
O=C(NC12CC3CC(CC(C3)C1)C2)c1ccc(S(=O)(=O)N2CCOCC2)cc1	n	n	n	n	n	n
O=C(Nc1ccccc1C(=O)N1CCCCC1)C1CCCCC1	n	n	n	56	n	n
C=CCc1ccc(OCC(O)COc2ccc(CC=C)cc2OC)c(OC)c1	97	n	n	93	n	n
CC(OC(=O)c1cccs1)C(=O)NCC1CCCO1 (configuration not stated)	51	n	n	n	n	n
CCOCCc1nnc(NC(=O)C(CC)c2ccccc2)s1 (configuration not stated)	56.0	n	n	86.7	n	n
O=C(Nc1nc2ccccc2s1)C1CCCN1S(=O)(=O)c1ccc(Cl)cc1 (configuration not stated)	96	n	n	97	n	68
Cc1ccc(S(=O)(=O)NCCNc2ccc([N+](=O)[O-])cc2C(F)(F)F)cc1	n	n	n	76.6	n	39.6
Cc1ccc(-c2nc3cnccn3c2Nc2c(C)cccc2C)o1	99.2	n	n	63.2	n	n
CN1CCN(C(=O)C2CC(c3c(F)cccc3Cl)=NO2)CC1 (configuration not stated)	n	n	n	n	2.8	n
O=C(Nc1nnc(SCc2ccc(Cl)cc2)s1)c1ccco1	n	n	n	n	n	n
Cc1ccc(N2C(=O)CC3(CC4C=CC3C4)C2=O)cc1 (configuration not stated)	n	n	n	81	n	n
COc1ccc2c(CC(=O)N(C)CC3COc4ccccc4O3)coc2c1 (configuration not stated)	98.9	n	n	88.4	n	n
COC(=O)Cn1c(CN2CCN(c3ccc(F)cc3)CC2)nc2c1c(=O)n(C)c(=O)n2C	n	n	n	n	n	n
O=C(CC12CC3CC(CC(C3)C1)C2)NCc1ccncc1	99	n	n	88	n	n
Cc1ccc(OCCCC(=O)Nc2ccc(S(=O)(=O)Nc3cc(C)on3)cc2)cc1	n	n	n	n	n	n
Cc1c(C(=O)NCC2CCCO2)oc2ccc(S(=O)(=O)N3CCCC3)cc12 (configuration not stated)	n	n	n	n	n	n
COC(=O)C1=C(C)N(Cc2cccnc2)C(=O)C1	x	x	n	x	x	n

Bioassay records (PubChem)
